HepG2 tox: HepG2 cytotoxicity, counter-screen for TGF-b inhibitors | HepG2 CAGA-GFP viability, ATP luminescence, 18 h | Potency, µM (doses to about 46.1 µM), inactives show at the highest dose activity change, negative = cytotoxicity, most hits filed as cytotoxic | 410,000 compounds, 0.76% hits
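CellTiter-Glo luminescence gave cytotoxicity after 18 hours at 37 degrees C. The cells were HepG2 CAGA-GFP in 1% FBS DMEM, stimulated with 500 pg/mL TGF-beta after compound addition. %Activity was normalised to no-cell wells (complete cell-killing) and DMSO (no toxicity), and curves were fitted and classified.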
TGFb SMAD3 inh: inhibitors of TGF-b signaling; Potency, µM (titrated, usually from 46.1 µM), for inactives: at the highest dose activity, negative = inhibition, usual class: inhibitors; 410,000 compounds, 1.2% hits; HepG2 CAGA-GFP TGF-b/SMAD3 reporter, GFP fluorescence, 18 h; TGF-beta stimulated, 500 pg/mL final; note: % is set by controls: 0 for no effect and ±100 for the full control effect; nearly all actives have a fitted effect of over 65% in size
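Inhibition was scored as loss of TGF-beta-induced (500 pg/mL final, 18 hours, 37 degrees C) GFP in HEPG2 cells carrying a CAGA-GFP reporter, in DMEM with 1% FBS. Well GFP was summed per cell; Activity was normalised to unstimulated and stimulated DMSO wells, then concentration-response fitting.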
HT1080 IDH1KD tx: kills HT-1080 cells with IDH1 knockdown; HT-1080 IDH1 knockdown viability, ATP luminescence, 48 h; Potency, µM (highest dose often 46.1 µM), for the others: at the highest dose activity, negative = toxicity, actives largely listed as cytotoxic; 360,000 compounds, 2% hits;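 note: 0% = DMSO wells and -100% = cell-free medium wells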
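Luminescent ATP read-out (CellTiter-Glo, 10 min at room temperature) after 48 h compound exposure at 37 °C gave viability of IDH1-knockdown HT-1080 cells. Activity was normalised to DMSO and cell-free wells, then fitted as concentration-response curves.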
DT40 TDP1 no CPT: qHTS for Inhibitors of human tyrosyl-DNA phosphodiesterase 1 (TDP1): qHTS in cells in absence of CPT. Potency, µM (top dose mostly 46.2 µM), without a hit: top-dose activity change, negative = growth inhibition, hits mostly inhibitors. DT40 Tdp1-/- hTDP1 cells, no CPT, ATP luminescence, 48 h. 420,000 compounds, 15% hits; note: % is set by controls: 0 for no effect and ±100 for the full control effect; nearly all actives have a fitted effect of over 55% in size
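Chicken DT40 Tdp1-/- cells complemented with human TDP1, screened without camptothecin (DMSO vehicle only), 400 cells/well. Compounds pin-transferred, cells incubated at 37 °C for at least 48 hr. Growth read as ATP-dependent luminescence (CellTiter-Glo, 30 min at RT).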
DT40 TDP1 CPT: DT40-hTDP1 cell growth loss with CPT | chicken DT40 Tdp1-/-;hTDP1 cells + 20 nM CPT, ATP luminescence, 48 h | Potency, µM (top dose mostly 46.2 µM), for the others: at the top dose activity change, negative = growth inhibition, most hits filed as inhibitors | 420,000 compounds, 12% hits; note: % is set by controls: 0 for no effect and ±100 for the full control effect; nearly all actives have a fitted effect of over 55% in size
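Chicken DT40 Tdp1-/- cells complemented with human TDP1, 400 cells/well, exposed to compounds plus 20 nM camptothecin for at least 48 h at 37 C; viability read as ATP content by CellTiter-Glo luminescence.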
HT1080NT lethal: kills 2HG-producing HT-1080-NT fibrosarcoma cells. HT-1080-NT fibrosarcoma viability, CellTiter-Glo ATP luminescence, 48 h. 360,000 compounds, 1.6% hits. Potency, µM (series often up to 46.1 µM), for the others: at the top dose activity, negative = less viability, usual class: cytotoxic;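 note: NT is the 2HG producing partner of a matched IDH1 knockdown line; 0% = DMSO-treated cells and -100% = media-only wells without cells; nearly all actives have a fitted effect of over 55% in size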
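Luminescent CellTiter-Glo readout after 48 hours of compound exposure at 37 degrees C defined viability of HT-1080-NT cells. Activity was normalized to DMSO wells and cell-free media wells; concentration-response curves were fitted and assigned curve classes.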
* marks the source's active call; other numbers are inactive results; ? = inconclusive; . = no result shown; ! = not active in a repeat; [ ] = remark or other dose. The list is not random: actives were taken first. Their share in the collection is about 17%. Calls come from the whole dose curve; as a rule, active = well fitted curve in the direction sought with a large enough effect; inconclusive = small, poorly fitted or top-dose-only effect, or another doubt; inactive = no such curve, though single readings can be large; an effect the other way counts as inactive or inconclusive. Potency is the fitted concentration of half-maximal effect.

SMILES	HepG2 tox	TGFb SMAD3 inh	HT1080 IDH1KD tx	DT40 TDP1 no CPT	DT40 TDP1 CPT	HT1080NT lethal
CCN(C(=O)C1CCCN1S(=O)(=O)c1ccc2c(c1)n(C)c(=O)c(=O)n2C)c1ccccc1 (stereo not drawn)	-3%	?	-13%	-9%	-29%	-21%
COc1cc(NC(=O)CN2Cc3ccccc3C2=O)cc(OC)c1OC	-5%	3%	.	-27%	-15%	.
Cc1ccc(S(=O)(=O)N2C[C@H]3C(=O)C[C@@H](c4ccccc4C)N(S(=O)(=O)c4ccc(C)cc4)[C@H]3C[C@H]2c2ccccc2)cc1	-14%	-13%	16%	-27%	-24%	14%
CNC(=O)C1CCC(Cn2c(=O)c3sccc3n(Cc3ccccc3)c2=O)CC1 (stereo not drawn)	0%	3%	.	?	?	.
C#CCOc1c(Br)cc(/C=N/O)cc1OCC	36%	45%	-27%	29µM*	-17%	-26%
Cc1ccc(/C=N/Nc2ccc(C(=O)O)cc2)o1	-6%	-2%	-11%	-2%	-7%	1%
O=C(Nc1ccccc1)C1=C[C@@H](c2ccc(C(F)(F)F)cc2)C[C@@H](OCc2ccc(CO)cc2)O1	-11%	?	-27%	18µM*	23µM*	?
Cc1ccc2c(c1)C(c1ccccc1)N(C(=O)c1ccc(Br)cc1)CC(=O)N2 (stereo not drawn)	-6%	0%	7%	10%	5%	19%
Cc1ccc(NC(=O)N2CCN(c3nnc(C)c4c(C)n(-c5ccc(Cl)cc5)nc34)CC2)c(C)c1	2%	-17%	.	-17%	1%	.
COC(=O)c1ccc(NC(=O)CSc2cn(CC(=O)N3CCCCC3)c3ccccc23)cc1	-18%	5.6µM*	.	?	21µM*	.
COc1ccc(NC(=O)C2=C(C)Nc3ncnn3C2c2ccc[nH]2)cc1 (stereo not drawn)	1%	19%	.	-10%	2%	.
COc1ccc(/C=C2/SC(=S)N(CCCC(=O)N3CCN(C)CC3)C2=O)cc1	-9%	?	-29%	21µM*	?	-3%
Cc1ccc(NC(=O)CCSc2nc(-c3ccc4c(c3)OCO4)cc(C(F)(F)F)n2)c(C)c1	-60%	0%	.	.	.	.
COCCCN(C(=S)Nc1cc(Cl)cc(Cl)c1)C(C)c1ccccn1 (stereo not drawn)	16µM*	?	-12%	?	?	?
Cc1nc2cccnc2n1-c1cccc(C(=O)NCc2ccc(OC(C)C)cc2)c1	-20%	0%	.	?	?	.
O=[N+]([O-])c1nn(-c2ccc3c(c2)OCCO3)n(O)c1=Nc1ccccc1	-32%	-5%	2%	23µM*	26µM*	-8%
COc1ccc(NC(=O)C(C)n2nc(-c3ccc(C)c(C)c3)ccc2=O)cc1OC (stereo not drawn)	-30%	?	.	16µM*	23µM*	.
CCc1ccc(N=c2c([N+](=O)[O-])nn(-c3ccc4c(c3)OCCO4)n2O)cc1	0%	0%	15%	-12%	-13%	9%
CN1c2ccsc2/C(=N/Nc2ccc(F)cc2)CS1(=O)=O	10%	33%	?	2.6µM*	2.1µM*	-25%
O=C(c1ccc(Cl)cc1)N1CCCC(c2ccccc2)=N1	-19%	-9%	-8%	-8%	-7%	-13%
O=c1[nH]c2c(cnn2-c2ccc(Cl)cc2)c(=O)n1-c1cccc(Cl)c1	-33%	0%	-10%	29µM*	?	-26%
CCNC(=S)NNc1ccccc1	10%	-7%	6.5µM*	5.2µM*	3.3µM*	8.2µM*
Cc1sc2ncn(CC(=O)NCCCC(=O)N3CCC(C(N)=O)CC3)c(=O)c2c1C	3%	-2%	6%	14%	2%	12%
COc1ccc(OCC(=O)N/N=C(\C)CC(=O)Nc2cccc([N+](=O)[O-])c2)cc1	1%	4%	4%	3%	-2%	-5%
COc1cc2cc3c4c(cc(OC)c(OC)c4c2cc1OC)CCN3C	.	.	.	12µM*	11µM*	.
SMILES	HepG2 tox	TGFb SMAD3 inh	HT1080 IDH1KD tx	DT40 TDP1 no CPT	DT40 TDP1 CPT	HT1080NT lethal
COc1ccc(-c2nc3c4ccccc4ccn3c2Cc2ccccc2C(F)(F)F)cc1OC	-26%	?	?	16µM*	?	?
COc1cccc(-c2sc3ccc(OC)cc3c2-c2ccc(OCCN(C)C)cc2)c1	14µM*	?	?	16µM*	23µM*	?
CCn1cc2nc(SCc3ccc(F)cc3)n(Cc3ccc(Cl)cc3)c(=O)c2n1	2%	-16%	.	3.3µM*	6.5µM*	.
O=C(c1ccc(Cl)cc1)n1nc(-c2ccccc2)nc1NCc1ccco1	-15%	2%	.	-5%	-1%	.
COc1ccc(OC)c2c1C(=O)c1ccccc1C2=O	-1%	43%	-15%	-29%	-9%	-8%
CC(=O)OCC(=O)[C@@]12OC3(CCCC3)O[C@@H]1C[C@H]1[C@@H]3CCC4=CC(=O)C=C[C@]4(C)[C@@]3(F)[C@@H](O)C[C@@]12C	1%	5%	-23%	4.6µM*	2.3µM*!	?
Cc1ccc2oc(C(=O)Nc3nnc(CC(C)C)s3)cc(=O)c2c1	11%	-20%	.	-15%	0%	.
CCCCCCCCCCCNC(=O)c1ccoc1C	-21%	24%	-7%	18µM*	21µM*	0%
COc1ccc(/C=C/C(=O)OCC(=O)NC2CCCCCC2)cc1	-26%	-6%	4%	?	-29%	3%
Cc1ccc(S(=O)(=O)N2[C@@H](c3ccc(Br)cc3)C(C(=O)O)=CC[C@H]2c2ccc(Cl)c(Cl)c2)cc1	-30%	?	-21%	-28%	-15%	-20%
CSc1cccc(N2C(=O)C3CCCN3C2=S)c1 (stereo not drawn)	-3%	-1%	5%	-20%	10%	0%
Cn1c(=O)c2cc(NC(=S)NCc3ccccc3F)ccc2n1C	4%	4%	-2%	-23%	0%	?
CC1CCC2(CC1)C(Nc1cccc(Cl)c1)=NC(=S)N2CC#N (stereo not drawn)	-19%	?	-26%	16µM*	?	?
COc1ccc(Cc2nnc(NC(=O)Nc3ccccc3F)s2)cc1OC	13%	?	?	?	?	-29%
C[C@H](NC(=O)c1nc[nH]c1C(=O)N[C@@H](C)c1ccccc1)C(=O)OC(C)(C)C	-16%	-16%	3%	3%	?	8%
Cc1nc2ccc(NS(=O)(=O)c3ccccc3F)cc2s1	-9%	?	0%	?	?	-20%

High-throughput results deposited in PubChem by National Center for Advancing Translational Sciences (NCATS).
